From the supplement of paper PMC12532568
Structures can show the parent of a compound that is named as a salt.

System: Danio rerio larvae Tg(actc1b:ZsGreen-LC3), 3 dpf
Experiment: LC3 puncta relative area vs vehicle, without NH4Cl (log2 fold change); higher = more autophagosomes
Conditions: 10 µM; treatment time 16 h; NH4Cl: none
Method: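 Transgenic Tg(actc1b:ZsGreen-map1lc3) zebrafish larvae (2 dpf) were treated for 16 h with Tocris library compounds at 10 µM (n = 12 larvae per compound). Skeletal-muscle LC3 puncta area relative to body area was measured by high-content confocal imaging before and after 4 h of 100 mM NH4Cl (autophagic flux), normalised to vehicle (DMSO), and reported as log2 fold change.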

SMILES | LC3 puncta (log2)
CC(C)NC[C@@H](O)COc1cccc2ccccc12 [(R)-(+)-Propranolol hydrochloride] | 0.00434
c1ccc(CN(CC2=NCCN2)c2ccccc2)cc1 [Antazoline hydrochloride] | 0.664
COc1cc(N)c(Cl)cc1C(=O)OCCCN1CCCCC1 | -0.0084
CC(CCCCC(=O)Nc1ccc(C(F)(F)F)cc1)NCCc1cnc[nH]1 (stereo not given) [HTMT dimaleate] | 0.258
Cc1noc(NS(=O)(=O)c2ccc(N)cc2)c1C [Sulfisoxazole] | 0.239
O=C1CC2(CCCC2)CC(=O)N1CCCCNCC1COc2ccccc2O1 (stereo not given) | -0.00847
NS(=O)(=O)c1cccc2c1c([N+](=O)[O-])cc1nc(O)c(O)nc12 | 0.286
CC[C@@H]1C(=O)OC[C@@H]1Cc1cncn1C [Pilocarpine hydrochloride] | 0.203
O=C(O)c1cc(=O)c2ccccc2[nH]1 [Kynurenic acid] | 0.00327
CN(C)CCCCSC(=N)N | 0.222
CC(C)Oc1ccc2c(=O)c3cc(C(=O)O)ccc3oc2c1 | 0.473
CCOC(=O)C1=C(C)NC(C)=C(C(=O)OC)C1c1cccc([N+](=O)[O-])c1 (stereo not given) [Nitrendipine] | 0.107
COc1cc2nc(N3CCN(C(=O)c4ccco4)CC3)nc(N)c2cc1OC [Prazosin hydrochloride] | -0.131
O=C(O)c1cccnc1C(=O)O [Quinolinic acid] | 0.278
O=C(O)c1cc(O)c2ccc(Cl)cc2n1 [7-Chlorokynurenic acid] | 0.0331
O=C1CN(/N=C/c2ccc(-c3ccc([N+](=O)[O-])cc3)o2)C(=O)N1 [Dantrolene, sodium salt] | 0.18
Nc1cc(N2CCCCC2)nc(N)[n+]1[O-] [Minoxidil] | 0.233
O=C(NCCN1CCCCC1)c1ccc(I)cc1 [N-[2-(Piperidinylamino)ethyl]-4-iodobenzamide] | 0.492
CCCCOc1cc(CC2CNC(=O)N2)ccc1OC (stereo not given) | -0.122
C=C1C(=O)O[C@H]2[C@H]1CC/C(C)=C/CC[C@@]1(C)O[C@@H]21 [Parthenolide] | 0.0168

SMILES | LC3 puncta (log2)
Brc1c(NC2=NCCN2)ccc2nccnc12 | 0.438
O=C(O)C1=CCCNC1 [Guvacine hydrochloride] | -0.168
CC(C(O)c1ccc(O)cc1)N1CCC(Cc2ccccc2)CC1 (stereo not given) [Ifenprodil hemitartrate] | -0.219
NS(=O)(=O)c1cc2c(cc1Cl)NC(C1CC3C=CC1C3)NS2(=O)=O (stereo not given) [Cyclothiazide] | -0.147
Cc1ccc(/C(=C\CN2CCCC2)c2ccccn2)cc1 [trans-Triprolidine hydrochloride] | -0.298
COc1cc2c(CCNC(C)=O)c[nH]c2cc1Cl [6-Chloromelatonin] | -0.363
CC(N)(Cc1ccc(O)c(O)c1)C(=O)O (stereo not given) | 0.269
COc1ccccc1N1CCN(CC(O)COc2cccc3ccccc23)CC1 (stereo not given) [Naftopidil dihydrochloride] | -0.0568
NC(=O)OCC(COC(N)=O)c1ccccc1 [Felbamate] | -0.737
CC(=O)N[C@@H](Cc1c[nH]c2ccccc12)C(=O)OCc1cc(C(F)(F)F)cc(C(F)(F)F)c1 | 0.214
CC(C)CC(NC(=O)OCC1c2ccccc2-c2ccccc21)C(=O)O (stereo not given) | 0.0242
COc1ccc(CCN(C)CCc2ccc(OC)c(OC)c2)cc1OC [YS-035 hydrochloride] | 0.265
CC(=O)NCC(=O)N[C@H](CCC(=O)O)C(=O)O [N-Acetylglycyl-D-glutamic acid] | -0.0216
O=C(O)CC/C=C\C[C@H]1CO[C@@H](c2ccccc2Cl)O[C@H]1c1ccccc1O | -0.249
CCCCCCN(CCCCCC)C(=O)Cc1c(-c2ccc(F)cc2)[nH]c2ccccc12 | 0.084
CCN(CC)CCOC(=O)C1(c2ccc([N+](=O)[O-])cc2)CCCC1 [Nitrocaramiphen hydrochloride] | 0.254
C1COC(NC(C2CC2)C2CC2)=N1 [Rilmenidine hemifumarate] | 0.278
O=C(O)C=C1CCCc2ccccc2C1O (stereo not given) | 0.299
CC(C)NC[C@H](O)COc1cccc2ccccc12 [(S)-(-)-Propranolol hydrochloride] | 0.355
N[C@H](C(=O)O)c1ccc(O)c(C(=O)O)c1 [(S)-3-Carboxy-4-hydroxyphenylglycine] | 0.267
